Experimental data from the supplement of paper PMC11732987, “Enantioselective OTUD7B fragment discovery through chemoproteomics screening and high-throughput optimisation” (Communications Chemistry, 2025).

Legend:
Test in all cases: log2 ratio of Biotin-Ahx-Ub-VS probe labelling (fragment/DMSO); higher = less target engagement (more negative = stronger competition), active = hit call of the paper (q ≤ 0.05, log2 ratio ≤ -1)
Settings in all cases: compound concentration: 200 uM; treatment time: 3 h
USP19 = biological target: T1, USP19 (UniProt O94966)
T1 sequence (whole entry): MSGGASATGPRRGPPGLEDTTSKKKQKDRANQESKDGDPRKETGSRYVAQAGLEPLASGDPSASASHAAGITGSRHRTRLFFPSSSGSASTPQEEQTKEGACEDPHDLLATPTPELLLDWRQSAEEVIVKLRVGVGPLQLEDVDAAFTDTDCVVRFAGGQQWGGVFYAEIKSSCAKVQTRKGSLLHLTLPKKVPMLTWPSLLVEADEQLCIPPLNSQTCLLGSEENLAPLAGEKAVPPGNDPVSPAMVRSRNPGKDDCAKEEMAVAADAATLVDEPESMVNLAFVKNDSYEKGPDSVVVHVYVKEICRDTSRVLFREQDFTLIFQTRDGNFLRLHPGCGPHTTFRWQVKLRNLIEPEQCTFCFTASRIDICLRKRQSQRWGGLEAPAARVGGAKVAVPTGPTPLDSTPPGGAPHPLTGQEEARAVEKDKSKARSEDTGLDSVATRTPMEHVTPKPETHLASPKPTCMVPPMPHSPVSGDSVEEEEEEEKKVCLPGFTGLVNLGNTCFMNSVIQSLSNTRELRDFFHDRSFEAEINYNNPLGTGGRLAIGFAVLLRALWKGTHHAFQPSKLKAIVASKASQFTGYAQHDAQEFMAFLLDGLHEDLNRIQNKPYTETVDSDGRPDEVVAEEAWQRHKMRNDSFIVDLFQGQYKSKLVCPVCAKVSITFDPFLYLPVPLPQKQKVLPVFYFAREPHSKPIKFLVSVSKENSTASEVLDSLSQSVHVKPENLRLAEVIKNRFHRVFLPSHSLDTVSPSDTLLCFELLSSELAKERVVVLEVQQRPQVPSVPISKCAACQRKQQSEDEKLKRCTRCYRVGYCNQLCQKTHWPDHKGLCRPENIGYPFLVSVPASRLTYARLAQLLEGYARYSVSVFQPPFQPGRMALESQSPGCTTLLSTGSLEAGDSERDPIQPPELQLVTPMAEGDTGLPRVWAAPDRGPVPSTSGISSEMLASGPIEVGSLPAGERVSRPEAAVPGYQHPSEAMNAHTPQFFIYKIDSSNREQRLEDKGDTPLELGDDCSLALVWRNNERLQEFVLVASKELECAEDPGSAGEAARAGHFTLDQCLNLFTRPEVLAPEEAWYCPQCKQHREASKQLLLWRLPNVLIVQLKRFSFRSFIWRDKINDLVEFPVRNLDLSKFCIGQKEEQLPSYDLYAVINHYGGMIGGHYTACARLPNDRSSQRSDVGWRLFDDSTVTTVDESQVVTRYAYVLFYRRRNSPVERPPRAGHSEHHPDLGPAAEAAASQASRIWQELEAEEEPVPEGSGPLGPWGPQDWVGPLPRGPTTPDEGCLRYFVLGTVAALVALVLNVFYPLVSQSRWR
In short: (§1)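 Labelled DUBs from HEK293T lysate were NeutrAvidin-enriched, digested with LysC and trypsin, and run by diaPASEF LC-MS/MS. Before that, each 495 µg sample in Tris/CHAPS/IGEPAL buffer with protease inhibitors was treated in triplicate with fragment at 200 µM or vehicle for 3 h, then with Biotin-Ahx-Ub-VS at 0.5 µM final for 1 h. Values are average log2 ratios of fragment over vehicle by unpaired t-test, based on global-median-normalised Spectronaut label-free quantities from proteins with ≥2 unique peptides.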

USP22 = biological target: T2, USP22 (UniProt Q9UPT9)
T2 sequence (whole entry): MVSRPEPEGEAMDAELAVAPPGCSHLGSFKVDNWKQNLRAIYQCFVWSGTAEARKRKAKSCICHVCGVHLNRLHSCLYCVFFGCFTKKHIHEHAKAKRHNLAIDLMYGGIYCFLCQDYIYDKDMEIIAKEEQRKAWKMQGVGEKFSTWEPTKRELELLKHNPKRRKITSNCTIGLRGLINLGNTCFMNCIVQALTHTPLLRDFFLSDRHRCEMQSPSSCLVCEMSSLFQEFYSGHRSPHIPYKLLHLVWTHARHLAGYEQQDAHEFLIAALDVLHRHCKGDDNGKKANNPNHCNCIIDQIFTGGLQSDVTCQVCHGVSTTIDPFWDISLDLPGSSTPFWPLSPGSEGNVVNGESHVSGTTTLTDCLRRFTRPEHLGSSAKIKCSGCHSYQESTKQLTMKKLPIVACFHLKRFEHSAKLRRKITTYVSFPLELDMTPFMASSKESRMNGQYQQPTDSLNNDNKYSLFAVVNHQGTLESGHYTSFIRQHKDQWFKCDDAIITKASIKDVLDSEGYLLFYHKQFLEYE
In short: as §1

USP24 = USP24 (UniProt Q9UPU5)
In short: as §1

USP25 = biological target: T3, USP25 (UniProt Q9UHP3)
T3 sequence (whole entry): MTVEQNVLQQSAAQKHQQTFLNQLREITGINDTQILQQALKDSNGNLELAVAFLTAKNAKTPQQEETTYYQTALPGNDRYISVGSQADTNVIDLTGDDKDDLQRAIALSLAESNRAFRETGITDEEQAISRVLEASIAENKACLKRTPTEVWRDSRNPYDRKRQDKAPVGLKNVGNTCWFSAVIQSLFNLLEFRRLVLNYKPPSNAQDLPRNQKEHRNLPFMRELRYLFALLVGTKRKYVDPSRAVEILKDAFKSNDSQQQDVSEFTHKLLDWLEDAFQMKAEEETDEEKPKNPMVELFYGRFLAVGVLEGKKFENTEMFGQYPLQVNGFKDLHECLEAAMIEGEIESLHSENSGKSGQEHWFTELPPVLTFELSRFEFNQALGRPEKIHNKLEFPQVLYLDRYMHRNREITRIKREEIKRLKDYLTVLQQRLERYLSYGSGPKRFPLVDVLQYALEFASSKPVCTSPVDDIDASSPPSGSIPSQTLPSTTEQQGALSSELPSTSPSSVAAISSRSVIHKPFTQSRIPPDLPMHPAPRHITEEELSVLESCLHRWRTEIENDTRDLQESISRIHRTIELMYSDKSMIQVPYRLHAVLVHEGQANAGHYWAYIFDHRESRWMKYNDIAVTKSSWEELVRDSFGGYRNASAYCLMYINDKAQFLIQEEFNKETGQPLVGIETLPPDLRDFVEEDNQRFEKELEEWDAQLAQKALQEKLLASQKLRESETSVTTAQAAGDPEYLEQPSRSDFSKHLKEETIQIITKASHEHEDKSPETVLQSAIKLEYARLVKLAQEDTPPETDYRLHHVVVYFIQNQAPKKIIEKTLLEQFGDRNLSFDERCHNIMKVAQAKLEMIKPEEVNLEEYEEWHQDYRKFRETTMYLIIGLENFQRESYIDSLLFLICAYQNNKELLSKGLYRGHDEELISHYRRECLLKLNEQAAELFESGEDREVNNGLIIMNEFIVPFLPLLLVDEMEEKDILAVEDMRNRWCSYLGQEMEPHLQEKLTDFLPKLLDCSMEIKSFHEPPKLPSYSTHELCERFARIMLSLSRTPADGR
In short: as §1

USP28 = biological target: T4, USP28 (UniProt Q96RU2)
T4 sequence (whole entry): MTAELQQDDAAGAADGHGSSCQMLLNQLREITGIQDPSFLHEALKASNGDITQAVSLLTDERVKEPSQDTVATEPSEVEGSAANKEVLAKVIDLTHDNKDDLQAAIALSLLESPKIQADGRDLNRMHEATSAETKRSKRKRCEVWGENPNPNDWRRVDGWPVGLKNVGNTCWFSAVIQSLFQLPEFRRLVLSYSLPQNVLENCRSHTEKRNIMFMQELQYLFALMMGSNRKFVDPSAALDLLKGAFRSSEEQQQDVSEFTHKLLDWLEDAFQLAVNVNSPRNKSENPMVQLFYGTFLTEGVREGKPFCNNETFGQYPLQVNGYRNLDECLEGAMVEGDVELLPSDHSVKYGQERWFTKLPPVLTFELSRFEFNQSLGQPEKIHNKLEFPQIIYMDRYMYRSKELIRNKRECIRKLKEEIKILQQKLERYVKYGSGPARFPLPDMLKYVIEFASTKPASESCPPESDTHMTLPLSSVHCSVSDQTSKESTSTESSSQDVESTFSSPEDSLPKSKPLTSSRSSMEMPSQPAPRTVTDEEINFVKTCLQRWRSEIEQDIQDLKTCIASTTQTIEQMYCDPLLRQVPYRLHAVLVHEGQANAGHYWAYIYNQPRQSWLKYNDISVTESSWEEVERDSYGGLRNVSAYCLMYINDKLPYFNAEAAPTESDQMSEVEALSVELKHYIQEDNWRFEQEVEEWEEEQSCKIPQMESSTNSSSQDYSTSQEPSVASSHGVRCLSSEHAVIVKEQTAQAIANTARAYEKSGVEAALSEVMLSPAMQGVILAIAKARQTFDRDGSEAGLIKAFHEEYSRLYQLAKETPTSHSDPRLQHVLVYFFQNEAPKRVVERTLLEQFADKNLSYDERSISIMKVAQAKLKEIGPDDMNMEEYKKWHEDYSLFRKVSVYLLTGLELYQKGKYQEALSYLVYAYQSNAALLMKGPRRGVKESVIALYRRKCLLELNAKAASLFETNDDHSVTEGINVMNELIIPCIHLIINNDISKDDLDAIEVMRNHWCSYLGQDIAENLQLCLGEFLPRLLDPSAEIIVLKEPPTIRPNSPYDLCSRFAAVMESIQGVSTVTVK
In short: as §1

Measured: log2 ratio of Biotin-Ahx-Ub-VS probe labelling

Sequence of USP24 (Q9UPU5 whole entry): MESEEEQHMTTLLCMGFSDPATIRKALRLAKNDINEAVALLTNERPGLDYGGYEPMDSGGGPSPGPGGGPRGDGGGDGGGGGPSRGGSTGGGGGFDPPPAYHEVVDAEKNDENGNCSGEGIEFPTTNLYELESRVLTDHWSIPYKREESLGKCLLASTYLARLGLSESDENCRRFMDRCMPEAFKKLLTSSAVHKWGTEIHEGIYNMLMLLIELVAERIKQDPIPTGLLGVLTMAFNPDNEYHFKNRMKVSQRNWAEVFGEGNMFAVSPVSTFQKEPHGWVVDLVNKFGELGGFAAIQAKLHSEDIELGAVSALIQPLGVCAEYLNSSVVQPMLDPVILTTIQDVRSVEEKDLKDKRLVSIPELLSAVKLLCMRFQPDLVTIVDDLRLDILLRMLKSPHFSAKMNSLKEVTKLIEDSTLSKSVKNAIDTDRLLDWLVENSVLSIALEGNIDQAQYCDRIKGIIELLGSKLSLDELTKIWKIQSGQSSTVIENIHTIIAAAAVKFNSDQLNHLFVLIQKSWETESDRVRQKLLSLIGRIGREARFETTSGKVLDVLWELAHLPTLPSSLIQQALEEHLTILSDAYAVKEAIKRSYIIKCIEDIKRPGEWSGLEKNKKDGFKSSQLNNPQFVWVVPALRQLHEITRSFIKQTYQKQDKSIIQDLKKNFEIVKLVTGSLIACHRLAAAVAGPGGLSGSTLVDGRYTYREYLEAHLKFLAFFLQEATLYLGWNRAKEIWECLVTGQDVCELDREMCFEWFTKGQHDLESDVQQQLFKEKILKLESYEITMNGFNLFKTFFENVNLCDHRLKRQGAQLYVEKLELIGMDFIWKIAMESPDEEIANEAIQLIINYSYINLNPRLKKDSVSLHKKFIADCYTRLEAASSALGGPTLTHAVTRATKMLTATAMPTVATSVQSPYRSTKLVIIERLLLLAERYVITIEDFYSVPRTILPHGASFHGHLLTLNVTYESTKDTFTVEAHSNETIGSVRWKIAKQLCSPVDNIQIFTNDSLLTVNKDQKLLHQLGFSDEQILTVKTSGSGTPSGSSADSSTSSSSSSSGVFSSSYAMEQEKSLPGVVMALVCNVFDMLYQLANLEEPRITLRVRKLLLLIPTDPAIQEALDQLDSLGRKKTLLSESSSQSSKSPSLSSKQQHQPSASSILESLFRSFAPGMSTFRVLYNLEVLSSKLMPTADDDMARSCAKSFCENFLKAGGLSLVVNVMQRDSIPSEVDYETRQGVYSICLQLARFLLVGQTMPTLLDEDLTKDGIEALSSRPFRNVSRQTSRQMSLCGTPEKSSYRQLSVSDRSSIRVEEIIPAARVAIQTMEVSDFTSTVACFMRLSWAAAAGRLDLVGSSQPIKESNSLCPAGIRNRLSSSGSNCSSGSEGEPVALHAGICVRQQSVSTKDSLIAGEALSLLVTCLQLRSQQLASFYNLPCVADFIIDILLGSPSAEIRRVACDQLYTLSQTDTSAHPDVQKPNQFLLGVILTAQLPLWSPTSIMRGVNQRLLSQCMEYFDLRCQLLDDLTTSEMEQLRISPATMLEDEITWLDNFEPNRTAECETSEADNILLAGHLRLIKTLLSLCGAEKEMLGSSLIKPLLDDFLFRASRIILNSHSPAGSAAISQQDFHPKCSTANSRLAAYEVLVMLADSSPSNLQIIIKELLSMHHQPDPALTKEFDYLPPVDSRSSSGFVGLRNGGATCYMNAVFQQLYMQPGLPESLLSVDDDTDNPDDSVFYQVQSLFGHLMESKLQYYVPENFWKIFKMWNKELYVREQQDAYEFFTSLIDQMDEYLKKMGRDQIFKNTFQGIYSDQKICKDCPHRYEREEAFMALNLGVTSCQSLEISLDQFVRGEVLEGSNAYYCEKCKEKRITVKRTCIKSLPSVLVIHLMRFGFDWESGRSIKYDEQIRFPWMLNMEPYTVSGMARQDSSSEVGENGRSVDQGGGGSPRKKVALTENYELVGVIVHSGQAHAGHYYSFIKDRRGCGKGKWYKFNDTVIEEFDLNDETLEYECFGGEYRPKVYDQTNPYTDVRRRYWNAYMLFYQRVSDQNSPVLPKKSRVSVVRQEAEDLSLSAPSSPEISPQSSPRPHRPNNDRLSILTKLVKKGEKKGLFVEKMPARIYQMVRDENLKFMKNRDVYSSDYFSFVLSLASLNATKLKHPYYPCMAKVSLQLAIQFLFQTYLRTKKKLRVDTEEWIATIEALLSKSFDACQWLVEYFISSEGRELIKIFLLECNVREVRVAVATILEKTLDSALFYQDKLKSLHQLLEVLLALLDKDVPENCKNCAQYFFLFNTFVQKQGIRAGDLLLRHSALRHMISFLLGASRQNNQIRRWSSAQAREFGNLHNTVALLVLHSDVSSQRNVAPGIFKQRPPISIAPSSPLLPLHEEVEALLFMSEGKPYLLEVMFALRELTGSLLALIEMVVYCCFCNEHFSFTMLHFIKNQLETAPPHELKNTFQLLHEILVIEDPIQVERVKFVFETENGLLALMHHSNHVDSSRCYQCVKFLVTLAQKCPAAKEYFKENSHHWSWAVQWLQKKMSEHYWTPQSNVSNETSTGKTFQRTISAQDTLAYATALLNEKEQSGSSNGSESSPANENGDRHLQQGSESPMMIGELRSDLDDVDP

O=C(CCl)N(Cc1ccsc1)C1CC1
inactive: USP19 -0.0676 | USP22 0.255 | USP24 -0.704 | USP25 -0.45 | USP28 -0.283
